Most compounds without a hit are left out; they make up all but 5.9% or so of the library.
ATXN2 expr inh = Primary qHTS for Inhibitors of ATXN expression | HEK-293 ATXN2-luciferase reporter, luminescence, 24 h | AID 1745845, 2022 | actives 0.72% (n = 360,000) | Potency, µM (top dose mostly 57 µM), without a hit: top-dose activity change, negative = inhibition, actives largely listed as inhibitors; further: on the % scale 0 is the no-effect control and ±100 the full control effect; nearly all actives have a fitted effect of over 55% in size
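ATXN2-luciferase reporter cells (luciferase flanked by upstream and downstream ATXN2 gene portions) were treated 24 h at 37 °C with compounds at up to 57 uM. SteadyGlo luminescence gave expression; GF-AFC fluorescence gave viability.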
KB-3-1 tox = qHTS assay for MDR1-selective chemotherapeutics: Primary screen using the parental adenocarcinoma cell KB-3-1 | Potency, µM (top dose mostly 46.1 µM), hits mostly cytotoxic | actives 1.4% (n = 400,000) | AID 1347075, 2019 | KB-3-1 viability, CellTiter-Glo ATP luminescence, 72 h; further: on the % scale 0 is the no-effect control and ±100 the full control effect; nearly all actives have a fitted effect of over 60% in size
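Screening of KB-3-1 cells (DMEM, 10% FBS, phenol-red free) ran from lowest to highest compound concentration; after 72 h at 37 °C viability was read luminescently and curves fitted.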
KB-V1 MDR tox = qHTS assay for MDR1-selective chemotherapeutics: Primary screen using the drug-selected MDR subline cells KB-V1. Potency, µM (series often up to 46.1 µM), usual class: cytotoxic. KB-V1 MDR cells viability, CellTiter-Glo, 72 h. actives 3.4% (n = 400,000); further: on the % scale 0 is the no-effect control and ±100 the full control effect; nearly all actives have a fitted effect of over 60% in size
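Readout: CellTiter-Glo luminescence, 10 min after addition. Cells: KB-V1 MDR subline, 72 h at 37 degrees C with compound. Analysis: corrected, normalized data fitted to concentration-effect curves.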
TGFb inhibitor = qHTS for Inhibitors of TGF-b | actives 1.2% (n = 410,000) | AID 588855, 2011 | HepG2 CAGA-GFP TGF-b/SMAD3 reporter, GFP fluorescence, 18 h; TGF-beta stimulated, 500 pg/mL final | Potency, µM (titrated, usually from 46.1 µM), without a hit: at the highest dose activity, negative = inhibition, most hits filed as inhibitors; further: on the % scale 0 is the no-effect control and ±100 the full control effect; nearly all actives have a fitted effect of over 65% in size
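Smad-responsive CAGA-GFP expression was quantified in HEPG2 cells exposed to compounds and 500 pg/mL final TGF-beta for 18 h at 37 degrees C; unstimulated wells defined full inhibition.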
ATXN viability = Viability Counterscreen for Primary qHTS for Inhibitors of ATXN expression. Potency, µM (top dose mostly 56.7 µM), usual class: cytotoxic. AID 651635, 2014. S2 cells (HEK-293 line with an ATXN2-luciferase reporter) viability, CellTiter-Fluor protease fluorescence, 24 h. actives 0.49% (n = 400,000); further: nearly all actives have a fitted effect of over 40% in size
HepG2 tox = qHTS for Inhibitors of TGF-b: Cytotox Counterscreen | HepG2 CAGA-GFP viability, ATP luminescence, 18 h | Potency, µM (series often up to 46.1 µM), for inactives: at the top dose activity change, negative = cytotoxicity, most hits filed as cytotoxic | actives 0.76% (n = 410,000) | AID 588856, 2011
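CellTiter-Glo luminescence gave cytotoxicity after 18 hours at 37 degrees C. The cells were HepG2 CAGA-GFP in 1% FBS DMEM, stimulated with 500 pg/mL TGF-beta after compound addition. %Activity was normalised to no-cell wells (complete cell-killing) and DMSO (no toxicity), and curves were fitted and classified.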
Numbers without * were called inactive; i = inactive; ? = inconclusive; . = no result shown; ! = repeats disagree. The call rests on the fitted dose curve; in most records, active means well fitted curve in the direction sought with a large enough effect; inconclusive means small, poorly fitted or top-dose-only effect, or another doubt; inactive means no such curve, though single readings can be large; an effect the other way counts as inactive or inconclusive. Potency means the concentration at half of the fitted maximal effect.

SMILES	ATXN2 expr inh	KB-3-1 tox	KB-V1 MDR tox	TGFb inhibitor	ATXN viability	HepG2 tox
COC(=O)/C(=C1/Oc2cc(C)oc(=O)c2S1)C(F)(F)F	?	i	i	5.6µM*	.	-30%
CN(C)c1ccc(N=Nc2ccc(S(=O)(=O)O)cc2)cc1	.	i	i	-10%	.	-5%
O=C(O)CC(Cc1ccccc1)c1ccc2c(c1)OCO2 (stereo not given)	-3%	?	?	-2%	i	-27%
CNC(=O)COC(=O)c1ccccc1C(=O)c1ccc(Cl)c([N+](=O)[O-])c1	.	i	?	-24%	10µM*	-15%
COc1cccc(CNC(=O)c2cnc3c(-c4ccc(F)cc4)c(C)nn3c2C)c1	.	i	i	8%	.	-1%
O=C(c1cccc(N2C(=O)C3CC=CCC3C2=O)c1)N1CCN(c2ccccc2)CC1 (stereo not given)	-6%	i	23µM*	?	i	-7%
Cc1ccc(S(=O)(=O)N2[C@@H](Cc3ccccc3)CO[C@H]2CC(=O)c2cccs2)cc1	.	i	?	.	.	.
Nc1nc(Cl)nc2c1ncn2[C@@H]1O[C@H](CO)[C@@H](O)[C@H]1O	-3%	?	16µM*	?	i	-41%
O=S(=O)(Nc1ccc(O)c(Sc2nc3ccccc3s2)c1)c1ccc(Cl)cc1	1%	?	16µM*	?	i	-50%
CCOc1ccc(S(=O)(=O)N2CCN(C(=O)c3cc4c(s3)CCCC4)CC2)cc1	9%	12µM*	3.3µM*	-18%	i	4%
Clc1ccccc1/C=C/c1nc(-c2ccccn2)no1	5µM*	i	i	28%	i	-24%
Cc1csc(SCC(=O)N2CCOc3ccc(C(O)C4CCCCC4)cc3C2)n1 (stereo not given)	.	.	.	.	i	.
Cc1occc(=O)c1OC(=O)Nc1ccc(Cl)c(Cl)c1	-5%	?	?	10µM*	?	-66%
Cc1ccnc2c([N+](=O)[O-])cccc12	.	i	i	17%	.	5%
Cc1nc(C(F)(F)F)ccc1C(=O)N1CCCC(C(=O)O)CC1 (stereo not given)	11%	i	i	-12%	i	3%
O=C(N/N=C/c1cc([N+](=O)[O-])ccc1O)c1cccc2cc[nH]c12	3.2µM*	?	i	13µM*	?	-83%
CC1(C)CC(=O)C2=C(C1)NC1=C(C(=O)c3ccccc31)C2c1ccccc1 (stereo not given)	3%	?	16µM*	-14%	?	-8%
CSCCOC(=O)c1[nH]c2c(c1C)C(=O)CC(c1ccco1)C2 (stereo not given)	-17%	1.2µM*	?	?	?	-12%
COc1ccc(NC(=O)Cn2c(=O)n(Cc3nc(-c4ccccc4)no3)c(=O)c3cc4c(cc32)OCO4)cc1Cl	6%	i	i	23%	i	5%
Cc1csc2nc(COc3ccccc3NC(=O)c3ccc(C(C)(C)C)cc3)cc(=O)n12	16%	i	i	0%	i	2%
Cc1c(Nc2nc(-c3ccc(Cl)cc3)cs2)c(=O)n(-c2ccccc2)n1C	-11%	?	7.3µM*	0%	i	-17%
CC(C)(C)c1ccc(Oc2ccc(NC(=O)c3ccco3)cn2)cc1	.	i	?	11µM*	?	-60%
Cc1nn(-c2ccc(N3CCCC3)nn2)c(C)c1CCC(=O)Nc1ccc(F)cc1F	.	.	.	-16%	.	-8%
Cc1ccc(C)c(CNC(=O)c2cnc3sc(N4CCCC4)nn3c2=O)c1	9%	i	i	?	i	-7%
Cc1c(C)c2c(C)nn(-c3ccccc3)c2[nH]c1=O	10%	i	i	-8%	i	-2%
